Data from PubChem BioAssay (EPA / NIEHS).
Active and inactive are the calls of the source. How the source made its calls: active means hit-call score of the fitted dose curve at least 0.9, where 1 is the maximum; inactive means score below 0.9.

Assays:
Conditions in all cases: mRNA level, 48 h; actives raise or lower the signal
CYP2C8 (gene 1558) = assay: LTEA_HepaRG_CYP2C8: Life Technologies and Expression Analysis (LTEA) Assay for CYP2C8 using HepaRG (AID 2283483)
In short: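 This is a transcriptional endpoint in HepaRG cultures: 48 h exposure, highest concentration 100 uM. CYP2C8 mRNA is quantified by TaqMan qRT-PCR.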

CYP2C9 (gene 1559) = assay: LTEA_HepaRG_CYP2C9: Life Technologies and Expression Analysis (LTEA) Assay for CYP2C9 using HepaRG (AID 2283484)
In short: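 Eight-point concentration-response (highest 100 uM, half-log dilutions) in HepaRG cells for 48 h; CYP2C9 expression by qRT-PCR normalized to ACTB, GAPDH, POLR2A. Bidirectional fit, DMSO baseline.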

CYP2E1 (gene 1571) = assay: LTEA_HepaRG_CYP2E1: Life Technologies and Expression Analysis (LTEA) Assay for CYP2E1 using HepaRG (AID 2283485)
In short: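 CYP2E1 transcript was measured by TaqMan qRT-PCR in human HepaRG cultures after 48 h chemical exposure (top 100 uM, half-log steps, 0.5% DMSO vehicle). Housekeeping-gene normalization; gain or loss fitted relative to DMSO baseline.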

CYP4A11 (gene 1579) = assay: LTEA_HepaRG_CYP4A11: Life Technologies and Expression Analysis (LTEA) Assay for CYP4A11 using HepaRG (AID 2283486)
In short: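 Readout is CYP4A11 mRNA induction or suppression (qRT-PCR, ACTB/GAPDH/POLR2A normalization) in human HepaRG cells after 48 h chemical treatment, concentrations to 100 uM in 0.5% DMSO, fitted bidirectionally against vehicle.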

[1] = read-out: Cytochrome P450 3A4 (Homo sapiens) (UniProt P08684); assay: LTEA_HepaRG_CYP3A4: Life Technologies and Expression Analysis (LTEA) Assay for CYP3A4 using HepaRG (AID 2283487)
In short: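 HepaRG, 48 h exposure, 8-pt CRC from 100 uM (half-log), 0.5% DMSO, duplicates; serum-free induction medium. Readout: CYP3A4 mRNA, qRT-PCR, ACTB/GAPDH/POLR2A normalization. Bidirectional fit vs DMSO.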

[2] = read-out: DNA damage-inducible transcript 3 (DDIT3), DDIT3 (gene 1649); assay: LTEA_HepaRG_DDIT3: Life Technologies and Expression Analysis (LTEA) Assay for DNA damage-inducible transcript 3 (DDIT3) using HepaRG (AID 2283488)
In short: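 qRT-PCR readout (Fluidigm TaqMan), housekeeping-normalized to ACTB, GAPDH, POLR2A. HepaRG cells, 48 h exposure, 8-point half-log series from 100 uM in 0.5% DMSO, duplicates. Gain or loss of signal fitted against DMSO baseline.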

[3] = read-out: Pro-epidermal growth factor (Homo sapiens) (UniProt P01133); assay: LTEA_HepaRG_EGF: Life Technologies and Expression Analysis (LTEA) Assay for Epidermal growth factor (EGF) using HepaRG (AID 2283489)
In short: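 EGF expression changes in human HepaRG cells are scored by bidirectional fitting relative to 0.5% DMSO controls. Chemicals are tested at eight half-log concentrations up to 100 uM for 48 h in serum-free induction medium.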

[4] = read-out: Early growth response protein 1 (EGR1) transcription factor, EGR1 (gene 1958); assay: LTEA_HepaRG_EGR1: Life Technologies and Expression Analysis (LTEA) Assay for Early growth response protein 1 (EGR1) transcription factor using HepaRG (AID 2283490)
In short: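 EGR1 expression change in human HepaRG after 48 h chemical exposure, assessed by housekeeping-normalized qRT-PCR; concentration-response up to 100 uM, fitted in both directions against DMSO controls.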

[5] = read-out: Ezrin (EZR), EZR (gene 7430); assay: LTEA_HepaRG_EZR: Life Technologies and Expression Analysis (LTEA) Assay for Ezrin (EZR) using HepaRG (AID 2283491)
In short: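 Read-out is EZR transcript level by qRT-PCR, normalized to three housekeeping genes and fitted bidirectionally against the DMSO control. Human HepaRG cells received test chemicals for 48 h at eight half-log concentrations up to 100 uM in 0.5% DMSO.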

[6] = read-out: Cytochrome P450 3A7 (Homo sapiens) (UniProt P24462); assay: LTEA_HepaRG_CYP3A7: Life Technologies and Expression Analysis (LTEA) Assay for CYP3A7 using HepaRG (AID 2283492)
In short: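 Cells were thawed, plated, cultured 48 h, then treated for a further 48 h with chemicals (eight-point half-log series from 100 uM, 0.5% DMSO). RNA was isolated and CYP3A7 expression quantified by qRT-PCR normalised to ACTB, GAPDH and POLR2A.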

Measured: AC50

Chain of Cytochrome P450 3A7 (Homo sapiens) (P24462 whole entry, looked up): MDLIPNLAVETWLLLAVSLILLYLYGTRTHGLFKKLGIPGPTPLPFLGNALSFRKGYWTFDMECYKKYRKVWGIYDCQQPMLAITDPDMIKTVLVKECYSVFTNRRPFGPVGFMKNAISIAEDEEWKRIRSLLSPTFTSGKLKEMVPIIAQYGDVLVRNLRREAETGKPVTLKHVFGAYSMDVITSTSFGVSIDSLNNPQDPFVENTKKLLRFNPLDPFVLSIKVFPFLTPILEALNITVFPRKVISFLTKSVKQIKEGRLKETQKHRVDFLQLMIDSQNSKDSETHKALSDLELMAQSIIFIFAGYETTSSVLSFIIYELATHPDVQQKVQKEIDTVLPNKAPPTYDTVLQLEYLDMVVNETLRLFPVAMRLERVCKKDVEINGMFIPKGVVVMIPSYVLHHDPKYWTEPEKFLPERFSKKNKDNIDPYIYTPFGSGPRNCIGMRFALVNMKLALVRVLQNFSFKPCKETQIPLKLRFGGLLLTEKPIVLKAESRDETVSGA
Chain of Cytochrome P450 3A4 (Homo sapiens) (P08684 whole entry, looked up): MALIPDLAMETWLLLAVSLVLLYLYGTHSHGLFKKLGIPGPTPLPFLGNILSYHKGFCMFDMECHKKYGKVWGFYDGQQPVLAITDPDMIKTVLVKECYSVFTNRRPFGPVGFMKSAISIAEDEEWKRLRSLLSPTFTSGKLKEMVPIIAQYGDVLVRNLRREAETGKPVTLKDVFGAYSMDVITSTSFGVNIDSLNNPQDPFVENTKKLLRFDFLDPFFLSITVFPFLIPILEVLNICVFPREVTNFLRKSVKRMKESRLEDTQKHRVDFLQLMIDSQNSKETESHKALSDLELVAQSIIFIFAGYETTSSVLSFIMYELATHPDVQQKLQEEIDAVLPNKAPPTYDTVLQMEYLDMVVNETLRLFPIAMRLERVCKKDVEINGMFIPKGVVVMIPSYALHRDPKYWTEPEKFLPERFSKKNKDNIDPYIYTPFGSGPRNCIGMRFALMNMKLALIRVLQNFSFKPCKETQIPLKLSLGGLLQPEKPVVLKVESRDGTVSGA

CC/C(=C\C(=N/O)C(N)=O)C(C)[N+](=O)[O-] (stereo not given)
inactive: all assays above

CCCN(C1CCN(C(=O)C2CCNCC2)CC1)[C@@H]1CCc2ccc(OC)cc2C1
inactive: [3] | [4] | [5]
active: CYP2C8 (gene 1558) 86.5 µM | CYP2C9 (gene 1559) 80.3 µM | CYP2E1 (gene 1571) 67.4 µM | CYP4A11 (gene 1579) 90.7 µM | [1] 86.7 µM | [2] 50 µM | [6] 86.4 µM

C=CCCCCCCCCC(=O)O
inactive: all assays above

CCN(C(=O)c1cc(C)cc(OC[C@H](C)Nc2ccncc2)c1)C(C)C
active: CYP2C8 (gene 1558) 58.4 µM | CYP2C9 (gene 1559) 56.6 µM | CYP2E1 (gene 1571) 27.9 µM | CYP4A11 (gene 1579) 33.8 µM | [1] 8.63 µM | [2] 48 µM | [6] 8.43 µM
inactive: [3] | [4] | [5]

O=c1[nH]c2ccc(S(=O)CCN3CCC(Cc4ccc(F)cc4)CC3)cc2o1 (stereo not given)
active: CYP2C8 (gene 1558) 78.5 µM | CYP2C9 (gene 1559) 71.1 µM | CYP2E1 (gene 1571) 50 µM | CYP4A11 (gene 1579) 82.6 µM | [1] 12.5 µM | [2] 50 µM | [3] 30.7 µM | [4] 50 µM | [6] 90.1 µM
inactive: [5]

CCOC(=O)c1ccc(C2CCC(NC[C@H](O)COc3ccc(O)c(NS(C)(=O)=O)c3)CC2)cc1 (stereo not given in full)
inactive: all assays above

CC1(C)C(=O)N(Br)C(=O)N1Br
inactive: all assays above

CCOCCOCCOCCO
inactive: all assays above

CC(C)CCCCCCOC(=O)c1ccc(C(=O)OCCCCCCC(C)C)c(C(=O)OCCCCCCC(C)C)c1
inactive: all assays above

CCOC(=O)COc1ccc2c(c1)CC(NCC(O)c1cccc(Cl)c1)CC2 (stereo not given)
inactive: all assays above

CCCCCCCCO
inactive: all assays above

COc1ccc(/C=C/S(=O)(=O)NC(=O)c2ccc(C)cc2Cl)cc1
active: CYP2E1 (gene 1571) 69.6 µM | [6] 20.1 µM
inactive: all other assays above

Cn1c(=O)c2c(ncn2C)n(C)c1=O
inactive: all assays above

Fc1ccccc1[C@@H](F)COC1CCC(Nc2ncnc3[nH]ncc23)CC1 (stereo not given in full)
active: CYP2C9 (gene 1559) 37.7 µM | CYP2E1 (gene 1571) 12.7 µM | CYP4A11 (gene 1579) 40.1 µM | [1] 35.6 µM | [2] 28.9 µM | [3] 50 µM | [4] 14.3 µM | [6] 83.1 µM
inactive: CYP2C8 (gene 1558) | [5]

C1=CCCC=CCCC=CCC1
inactive: all assays above

CN(C)c1ccc(Cc2ccc(N(C)C)cc2)cc1
active: CYP2C8 (gene 1558) 90.6 µM | CYP2C9 (gene 1559) 90.8 µM | CYP2E1 (gene 1571) 50 µM | CYP4A11 (gene 1579) 89 µM | [1] 2.5 µM | [6] 11.6 µM
inactive: [2] | [3] | [4] | [5]

CC[C@H]1CC[C@H](NCc2cc3c(cc2OC)[C@H]2C[C@H]2C(=O)N3C)[C@H](c2ccccc2)N1
active: CYP2C8 (gene 1558) 11.1 µM | CYP2E1 (gene 1571) 50 µM | CYP4A11 (gene 1579) 81.8 µM | [1] 14.2 µM | [2] 50 µM | [6] 8.34 µM
inactive: CYP2C9 (gene 1559) | [3] | [4] | [5]

CCNc1ccccc1
inactive: all assays above

Nc1ccc(Nc2ccccc2)cc1
active: CYP2E1 (gene 1571) 71.2 µM | [6] 62.7 µM
inactive: all other assays above

O=C(CCCCCCCCc1cccnc1)N1CCC(C=C(c2ccccc2)c2ccccc2)CC1
active: CYP2C8 (gene 1558) 29.7 µM | CYP2C9 (gene 1559) 31.2 µM | CYP2E1 (gene 1571) 14.1 µM | CYP4A11 (gene 1579) 12.6 µM | [1] 32 µM | [2] 22.1 µM | [4] 12.2 µM | [5] 13.1 µM
inactive: [3] | [6]

CC(C)CC(C)(O)C#CC(C)(O)CC(C)C (stereo not given)
active: CYP2E1 (gene 1571) 64.7 µM | CYP4A11 (gene 1579) 50 µM | [1] 19.4 µM
not listed: [3]
inactive: all other assays above

CC(C)=CCC/C(C)=C\CO
inactive: [2] | [3] | [4] | [5]

Nc1nc2ncc(CNc3ccc(C(=O)N[C@@H](CCC(=O)O)C(=O)O)cc3)nc2c(=O)[nH]1
inactive: all assays above

CCOC(=O)CC(CC(=O)OCC)(OC(C)=O)C(=O)OCC
inactive: all assays above

COc1ccc(-n2nc(C(F)F)cc2-c2ccc(S(C)=O)cc2)cc1 (stereo not given)
active: CYP2E1 (gene 1571) 25 µM | CYP4A11 (gene 1579) 68.8 µM | [1] 17.1 µM | [6] 19.3 µM
inactive: all other assays above

CCCCC(CC)COC(=O)c1ccc(C(=O)OCC(CC)CCCC)cc1 (stereo not given)
not listed: CYP2C9 (gene 1559)
inactive: all other assays above

C[C@](N)(Cc1ccc(O)c(O)c1)C(=O)O
inactive: all assays above

O=C(O)c1cccc(Oc2ccccc2)c1
active: CYP4A11 (gene 1579) 38.9 µM
inactive: all other assays above

CCC(C)(C)C(=O)O[C@H]1C[C@@H](C)C=C2C=C[C@H](C)[C@H](CC[C@@H]3C[C@@H](O)CC(=O)O3)[C@H]21
inactive: [2] | [3] | [4] | [5]

NC(=O)NO
inactive: [2] | [3] | [4] | [5]

CNS(=O)(=O)c1cc(C(=O)N2CCC(CCN3C4CCC3CC(n3c(C)nc5ccccc53)C4)(c3cccc(F)c3)CC2)c(Cl)cc1F (stereo not given)
inactive: [1] | [3] | [4]
active: CYP2C8 (gene 1558) 25.7 µM | CYP2C9 (gene 1559) 19.2 µM | CYP2E1 (gene 1571) 17.7 µM | CYP4A11 (gene 1579) 18.5 µM | [2] 29 µM | [5] 29.6 µM | [6] 9.92 µM

CC1=CC(=O)CC(C)(C)C1
inactive: all assays above

COCCOc1cc2cc(C(=O)NC3CCN(C(C)C)CC3)n(CC(=O)Nc3ccc(Cl)cn3)c2cn1
active: CYP2C8 (gene 1558) 61.8 µM | CYP2C9 (gene 1559) 62.2 µM | CYP2E1 (gene 1571) 52.6 µM | CYP4A11 (gene 1579) 69.7 µM | [1] 45 µM | [6] 72 µM
inactive: [2] | [3] | [4] | [5]

CCCCCCCCCCCCc1ccccc1
inactive: all assays above

CC[C@H](C)C(=O)O[C@H]1C[C@@H](C)C=C2C=C[C@H](C)[C@H](CC[C@@H]3C[C@@H](O)CC(=O)O3)[C@H]21
active: CYP2E1 (gene 1571) 29.8 µM
not listed: CYP2C9 (gene 1559) | [1] | [6]
inactive: all other assays above

Cc1ccc(O)cc1
inactive: [2] | [3] | [4] | [5]

O=C1CCC(N2C(=O)c3ccccc3C2=O)C(=O)N1 (stereo not given)
not listed: [3]
inactive: all other assays above

O=C(O)c1cc(N=Nc2ccc(S(=O)(=O)Nc3ccccn3)cc2)ccc1O
not listed: [1]
inactive: all other assays above

CN(C)c1ccc(N=NS(=O)(=O)O)cc1
active: CYP2C8 (gene 1558) 2.62 µM | CYP2E1 (gene 1571) 22 µM
inactive: all other assays above

Cn1cnc([N+](=O)[O-])c1Sc1ncnc2nc[nH]c12
active: CYP2C8 (gene 1558) 7.61 µM | CYP2C9 (gene 1559) 9.87 µM | CYP2E1 (gene 1571) 1.45 µM | CYP4A11 (gene 1579) 0.324 µM | [2] 9.59 µM | [4] 13 µM
inactive: [3] | [5]

On1ccccc1=S
not listed: [3]
inactive: all other assays above

CCCCCCCCCCCCCCCO
inactive: all assays above

CC(C)=CCC/C(C)=C/CO
inactive: [2] | [3] | [4] | [5]

O=C1OC(=O)C2C3C=CC(C3)C12 (stereo not given)
inactive: all assays above
